Only some compounds are listed: those with a hit (about 31% of all), similar ones and a draw of the others.
CYP2C9 inh = inhibitors of human CYP2C9 | P11712 | CYP2C9 Supersomes, luciferin-H conversion, luminescence | inhibition, % at 5 µM | hit rate 20% among 96,000;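 active = blocking of liver enzyme CYP2C9 beyond about 50% at 5 µM, limit read from the data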
CYP2C19 activ = cytochrome P450 2C19 (human) activation; P33261; recombinant CYP2C19, luciferin-H EGE luminescence; stronger effect = higher value; 0 = fully inhibited enzyme, 1 = untreated enzyme; activation factor at 5 µM; 96,000 tested, under 10 active; AID 1025;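 active = activation factor of at least 2 at 5 µM in the primary screen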;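 note: 0 = wells with 2.5 mM tranylcypromine and 1 = vehicle-only wells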
Target sequence (P33261 whole entry, looked up): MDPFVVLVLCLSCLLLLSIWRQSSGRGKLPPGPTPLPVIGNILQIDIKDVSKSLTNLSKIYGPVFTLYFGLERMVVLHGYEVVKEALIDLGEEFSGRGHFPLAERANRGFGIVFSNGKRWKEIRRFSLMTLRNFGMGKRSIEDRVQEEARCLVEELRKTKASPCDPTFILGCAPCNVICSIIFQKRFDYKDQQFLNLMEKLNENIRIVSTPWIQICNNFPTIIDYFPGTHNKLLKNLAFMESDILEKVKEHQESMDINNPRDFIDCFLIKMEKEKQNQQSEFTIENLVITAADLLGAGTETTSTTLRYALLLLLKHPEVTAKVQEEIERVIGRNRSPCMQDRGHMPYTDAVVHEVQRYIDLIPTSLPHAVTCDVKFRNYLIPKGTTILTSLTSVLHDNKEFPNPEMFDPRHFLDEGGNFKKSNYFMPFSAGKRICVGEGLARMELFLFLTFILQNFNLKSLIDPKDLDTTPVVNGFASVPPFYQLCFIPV
CYP2C9 activ = increases human cytochrome P450 2C9 activity; P11712; recombinant CYP2C9, luciferin-H conversion, luminescence; stronger effect = higher value; factor 1 = untreated enzyme, 0 = blocked; activation factor at 5 µM; hit rate 1.4% among 96,000; AID 1024;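 active = activation factor of 2 or more for CYP2C9 at a 5 µM dose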;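 note: 0 = sulfaphenazole-blocked wells and 1 = vehicle-only wells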
CYP2C19 inh = blocks human cytochrome P450 2C19; AID 778; P33261; CYP2C19 Supersomes, luciferin-H EGE luminescence, 30 min; hit rate 21% among 96,000; inhibition, % at 5 µM;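 active = CYP2C19 inhibition above a set limit at 5 µM in the primary screen, cut at about 50% in these data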;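 note: plate controls were negative control wells for no effect and 2.5 mM tranylcypromine positive control for full effect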
* marks the source's active call; other numbers are inactive results.

SMILES	CYP2C9 inh	CYP2C19 activ	CYP2C9 activ	CYP2C19 inh
CCC(=O)Nc1cccc(NC(=O)COc2ccc(OC)cc2)c1	-51	0.6	1.5	36
CS(=O)(=O)N1CCc2cc(C(=O)OCC(=O)c3ccccc3)ccc21	-10	1.1	1.1	-11
CNc1oc(-c2ccccc2)nc1C#N	5	0.7	0.9	30
O=[N+]([O-])c1ccc(Cl)c(/C=N/N2CCN(Cc3ccccc3Cl)CC2)c1	-108	0.8	2.1*	19
CCOC(=O)c1sc(C)c(C(=O)NC2CCCCC2)c1N	-132	0.9	2.3*	7
COc1cccc(CNC(=O)C2CCCN(S(=O)(=O)c3c(C)n[nH]c3C)C2)c1 (stereo not given)	21	0.8	0.8	18
COc1cccc(-n2nnnc2SCC(=O)N2CCCc3ccccc32)c1	19	0.5	0.8	52*
CCOc1cc(/C=C2\N=C(C)OC2=O)cc(Br)c1OCCc1ccccc1	70*	0.7	0.3	28
CCCN1CCCc2cc(CN)ccc21	84*	0.1	0.2	90*
O=C(CN1C(=O)COc2ccccc21)NCCC1=CCCCC1	16	0.2	0.8	81*
Cc1ccc(NC(=O)COC(=O)Cn2c(C)csc2=O)cc1	10	0.6	0.9	42
Cc1ccccc1SCc1noc(C(=O)NC(C)C)c1C(=O)O	40	0.9	0.6	13
CC1CN(c2ccccc2)C(=O)CS1 (stereo not given)	3	1.1	1	-11
c1coc(-c2nnc(SCc3nc4ccccc4[nH]3)o2)c1	28	0.6	0.7	39
O=C(Nc1nc(-c2ccc(S(=O)(=O)N3CCOCC3)cc2)cs1)c1ccccc1	48	0.9	0.5	9
CCCCCCSc1cc(C)nc2ncnn12	38	0.3	0.6	66*
O=C(N1CCN(Cc2ccccc2)CC1)C12CC3CC(CC(C3)C1)C2	72*	0	0.3	99*
O=C(Nc1ncn[nH]1)c1c(Cl)ccc(Cl)c1Cl	-37	0.1	1.4	88*
COC(=O)CCC(=O)Nc1cccc2ccccc12	-11	1	1.1	3
O=C(CSc1nc(-c2ccccc2)cs1)N1CCN(C(=O)c2ccco2)CC1	-16	0.4	1.2	62*
O=C(O)C1CCCN(S(=O)(=O)c2ccc(F)cc2)C1 (stereo not given)	-4	1.1	1	-7
CC(=O)c1ccc(NC(=O)C2CCCN2S(=O)(=O)c2ccc(C)cc2)cc1 (stereo not given)	35	0.6	0.6	44
Cc1cccc(NC(=O)c2cc(S(=O)(=O)NCc3ccco3)ccc2F)c1C	13	0.8	0.9	20
CCOc1ccccc1NC(=O)CCSc1nc2n[nH]c(C)c2c(=N)n1-c1ccccc1Cl	77*	0.3	0.2	71*
N#Cc1c(NC(=O)CSc2ncn[nH]2)sc2c1CCCC2	79*	0.6	0.2	38
SMILES	CYP2C9 inh	CYP2C19 activ	CYP2C9 activ	CYP2C19 inh
CCOC(=O)c1cnc(SCc2nc(N)nc(Nc3ccc(F)cc3)n2)nc1N	66*	0.3	0.3	72*
O=C(NCCc1ccc(S(=O)(=O)N2CCCC2)cc1)c1cccs1	62*	0.6	0.4	40
CC(NC(=O)CN(C)Cc1nc2ccccc2c(=O)[nH]1)c1ccccc1 (stereo not given)	29	0.7	0.7	32
CCc1cc2cccc(C)c2nc1SCC(=O)NNC(=O)c1ccco1	-48	1.2	1.5	-17
COc1c(OC(C)=O)ccc(/C=C/c2ccc3ccccc3n2)c1[N+](=O)[O-]	27	0.1	0.7	89*
COc1ccccc1N1CCN(S(=O)(=O)c2ccc(Br)s2)CC1	29	0.7	0.7	29
CC(=O)N1CCN(c2ccccc2NC(=O)c2cc(Br)ccc2Cl)CC1	59*	0.6	0.4	36
COc1ccc(/C=C/C(=O)c2ccccc2)cc1COc1ccc(F)cc1	65*	0.8	0.4	16
O=C(NCCc1cccs1)C1CC(c2c(Cl)cccc2Cl)=NO1 (stereo not given)	-124	0.4	2.2*	60*
O=S1(=O)CCN=C2SC3=C(CCCC3)N21	0	0.6	1	45
CC(=O)N1CCc2[nH]c3ccccc3c2C1	13	0.7	0.9	33
Cn1c(SCC(=O)Nc2ccc3nc(SCC(=O)N4CCCC4)sc3c2)nnc1-c1ccc(N)cc1	38	0.8	0.6	16
O=C(Nc1ccc2c(c1)OCO2)c1ccccc1SCC(=O)N1CCCC1	10	0.6	0.9	45
Oc1c(C(c2cccs2)N2CCN(c3cccc(Cl)c3)CC2)sc2ncnn12 (stereo not given)	54*	0.6	0.5	42
COCCOC(=O)C1=C(N)OC2=C(C(=O)CC(C)(C)C2)C1c1cccnc1 (stereo not given)	16	0.7	0.8	27
Cc1cc(C)c(S(=O)(=O)Nc2nnc(C)s2)c(C)c1	86*	1	0.1	-2
CC(C)OP(=O)(c1ccc(N(C)C)cc1)C(O)c1c(Cl)cccc1Cl (stereo not given)	55*	0.2	0.4	81*
CCc1c(C)c2ccc(OCC(=O)N(C)C)c(C)c2oc1=O	-14	0.8	1.1	24
Cc1ccc(N2CCN(CCc3nc4cc(NC(=O)c5ccco5)ccc4n3C)CC2)cc1	69*	0.6	0.3	44
CCCC(=O)Nc1ccccc1N1CCN(C(=O)C(C)C)CC1	-20	1.1	1.2	-5
Cc1cc(Nc2ccccc2Cl)n2nnnc2n1	6	0.9	0.9	11
CCCN(S(=O)(=O)c1ccc(OCC)cc1)S(=O)(=O)c1cccs1	41	0.7	0.6	30
Cc1nc2c(-c3ccc(F)cc3)c(C)nn2c(C)c1CCC(=O)N1CCOCC1	38	0.5	0.6	51*
COc1ccccc1C(CC(N)=O)c1ccco1 (stereo not given)	-44	1.1	1.4	-14
COC(=O)c1ccc(CSc2ccc3nnc(-c4cccnc4)n3n2)o1	36	0.6	0.6	36
SMILES	CYP2C9 inh	CYP2C19 activ	CYP2C9 activ	CYP2C19 inh
O=C(/C=C/c1ccc2c(c1)OCO2)NCCSCc1ccc(Cl)cc1Cl	73*	0.8	0.3	21
CCOC(=O)C1=C(C)NC2=C(C(=O)CC(C)(C)C2)C1c1cccc(C)n1 (stereo not given)	16	0.5	0.8	55*
COc1ccc(/C=C/C(=O)c2ccc(O)cc2)cc1COc1ccc(F)cc1	6	1	0.9	0
COc1ccc(N(C(=O)c2ccco2)S(=O)(=O)c2cccs2)cc1	50*	0.7	0.5	35
CN(CCCNC(=O)C1CCCN(S(=O)(=O)c2cnc[nH]2)C1)c1ccccc1 (stereo not given)	77*	0.1	0.2	89*
O=C(O)C1=C(C(=O)N2CCN(C(=O)c3ccco3)CC2)CCCC1	4	1	1	0
Cc1ccccc1N(CC(=O)N/N=C/c1ccc(Cl)cc1)C(=O)c1ccccc1	98*	0.3	0	68*
C#CCOC(=O)C(NC(=O)c1ccccc1)=C1CCCCC1	68*	0.6	0.3	39

Screening data from PubChem BioAssay.
